PubChem BioAssay
The source made the active and inactive calls.

Experiments:
[1] = tested on: Human papillomavirus type 1a protein E7 (residues 44-93); assay: HPV1a E7 fragment binders on microarrays, primary screen, biochemical, small-molecule microarray, residues 44-93, 635 nm fluorescence (AID 1108); conditions: small-molecule microarray binding, fluorescence 635 nm; higher = more signal;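 also: E7 fragment applied at 1 µg/mL in TBST for 1 h at 4 C; score combines spot fluorescence with its signal to noise ratio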
[2] = modulators of HCV replicon luciferase signal, primary screen, HCV replication inhibitor project, Huh7 cells, luciferase reporter (AID 1109); conditions: 48 h, higher = more signal;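 also: huh7 hepatoma cells harbouring a luciferase neomycin HCV replicon reporter; luciferase luminescence as measure of HCV replicon replication; test concentration not given here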
[3] = molecular target: Left-right determination factor 2 (Homo sapiens) (UniProt O00292); assay: LEFTY2 binders on small-molecule microarrays, primary screen, biochemical, small-molecule microarray, 635 nm fluorescence scan (AID 1110); conditions: LEFTY2 binding, higher = more signal
[4] = molecular target: Calmodulin-1 (Homo sapiens) (UniProt P0DP23); assay: CALM1 binders on microarrays, EGTA buffer, profiling panel, biochemical, small-molecule microarray, Cy5-labelled CALM1 (AID 1111); conditions: Cy5-CALM1 binding fluorescence, higher = more signal;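 also: labelled calmodulin applied in Tris saline Tween buffer holding calcium plus EGTA and DTT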
[5] = molecular target: Calmodulin-1 (Homo sapiens) (UniProt P0DP23); assay: calcium-bound CALM1 binders on microarrays, profiling panel, artefact control for SMM control-protein annotation, biochemical, small-molecule microarray, Cy5-labelled CALM1, plus calcium (AID 1112); conditions: Cy5-CALM1 binding fluorescence, higher = more signal;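 also: score merges spot fluorescence with signal to noise from triplicate slides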
[6] = small-molecule microarray binders of probe aWnt5a, primary screen, biochemical, biotinylated probe, 635/667 nm fluorescence (AID 1113); conditions: higher = more signal;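 also: score merges 667 nm fluorescence intensity with signal-to-noise per printed feature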
[7] = small-molecule microarray binders of probe aShh, primary screen, biochemical, biotinylated probe, 635/667 nm fluorescence (AID 1114); conditions: higher = more signal;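 also: probe is biotin-labelled aShh protein from a stem cell growth factor screen; measures binding of labelled protein to compounds printed on the slide; score merges feature fluorescence at 667 nm with signal-to-noise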
[8] = small-molecule microarray binders of probe aNog, primary screen, biochemical, biotinylated probe, 635/667 nm fluorescence (AID 1115); conditions: higher = more signal;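 also: probe is biotinylated aNog protein used at 0.15 µg/mL for 1 h at 4 C; z-score combines 667 nm fluorescence of each spot with its signal to noise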
[9] = molecular target: Torsin-1A-interacting protein 1 (Homo sapiens) (UniProt Q5JTV8); assay: LAP1 binders from COS7 cell lysate, primary screen, small-molecule microarray, 635/667 nm fluorescence (AID 1116); conditions: COS7-hLAP1 lysate binding, 635 nm fluorescence, higher = more signal
[10] = molecular target: Alpha-bungarotoxin (Bungarus multicinctus) (UniProt P60615); assay: alpha-bungarotoxin binders on microarray, profiling panel, artefact control for SMM control protein annotation, biochemical, small-molecule microarray, Alexa647 label, 635/667 nm fluorescence (AID 1117); conditions: alpha-BTX-A647 binding fluorescence, higher = more signal
Albumin (Bos taurus) = Albumin (Bos taurus) (UniProt P02769); assay: bovine serum albumin binders on microarray, profiling panel, artefact control for SMM control protein annotation, biochemical, small-molecule microarray, Alexa647 label, 635/667 nm fluorescence (AID 1118); conditions: BSA-A647 binding, fluorescence 635 nm, higher = more signal;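 also: score merges 667 nm emission intensity and signal-to-noise per printed compound spot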
[11] = small-molecule microarray binders of probe aXIP, primary screen, biochemical, NeuroSMM set, 635/667 nm fluorescence (AID 1119); conditions: higher = more signal, called active from +8 up or from −8 down;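 also: probe is the protein aXip251-270 applied at 1 µg/mL to compound-printed slides; binding of probe to printed compounds measured as 667 nm fluorescence plus signal to noise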
[12] = small-molecule binders of probe aNOTCH3, primary screen, biochemical, small-molecule microarray, 635/667 nm fluorescence (AID 1120); conditions: higher = more signal;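 also: probe is a biotin-tagged antibody raised against NOTCH3 rather than NOTCH3 protein; score merges spot fluorescence near 667 nm with spot signal to noise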
[13] = small-molecule binders of probe aNOTCH2, primary screen, biochemical, small-molecule microarray, 635/667 nm fluorescence (AID 1121); conditions: higher = more signal;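 also: score merges feature fluorescence read at 667 nm with its signal to noise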
[14] = molecular target: Carbonic anhydrase 2 (Homo sapiens) (UniProt P00918); assay: CAII small-molecule binders, profiling panel, biochemical, small-molecule microarray, Alexa647-labelled CAII (AID 1122); conditions: CAII-A647 binding fluorescence, higher = more signal
[15] = COS7 lysate on small-molecule microarray, probe aHis, 635 nm (AID 1123); conditions: COS7 cell lysate, fluorescence, higher = more signal;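 also: z-score combines 667nm fluorescence intensity with signal-to-noise per printed compound spot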
[16] = compound binding in COS7 lysate, probe aLAP1, primary screen, cell lysate, small-molecule microarray (AID 1124); conditions: probe aLAP1, fluorescence, higher = more signal;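 also: lysate comes from COS7 cells expressing LAP1 and is applied at 0.3 µg/mL; score merges spot fluorescence near 667 nm with signal-to-noise over triplicate slides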
Sam68 (KHDRBS1) = assay: Sam68 small-molecule binders, primary screen, biochemical, small-molecule microarray, 635 nm fluorescence (AID 1125); conditions: small-molecule microarray binding, higher = more signal;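 also: score merges 667 nm channel intensity with signal to noise over triplicate slides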
[17] = tested on: Chordin-like protein 2 (CHRDL2); assay: CHRDL2 small-molecule binders, primary screen, biochemical, small-molecule microarray, 635 nm fluorescence (AID 1126); conditions: small-molecule microarray binding, fluorescence 635 nm; higher = more signal;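 also: printed compound slides probed with Chrdl2 protein at 4 µg/mL for 1 h at 4 C; score merges 667 nm emission intensity with signal to noise over three replicate slides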
[18] = molecular target: Concanavalin-A (Canavalia ensiformis) (UniProt P02866); assay: ConA small-molecule binders, primary screen, artefact control for SMM control protein annotation, biochemical, small-molecule microarray, Alexa647 label, 635 nm (AID 1127); conditions: ConA-A647 binding fluorescence, higher = more signal;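 also: z combines 667 nm emission intensity with signal-to-noise across three replicate slides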
Sequence of Concanavalin-A (Canavalia ensiformis) (P02866 whole entry, looked up): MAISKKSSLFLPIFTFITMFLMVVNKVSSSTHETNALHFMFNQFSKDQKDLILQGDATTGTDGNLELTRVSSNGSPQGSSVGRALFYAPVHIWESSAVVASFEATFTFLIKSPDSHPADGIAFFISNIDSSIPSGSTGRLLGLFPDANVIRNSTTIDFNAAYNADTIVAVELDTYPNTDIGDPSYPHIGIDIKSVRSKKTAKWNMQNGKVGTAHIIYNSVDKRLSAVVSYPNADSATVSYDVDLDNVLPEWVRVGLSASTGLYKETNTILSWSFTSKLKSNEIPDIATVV

Sequence of Left-right determination factor 2 (Homo sapiens) (O00292 whole entry, looked up): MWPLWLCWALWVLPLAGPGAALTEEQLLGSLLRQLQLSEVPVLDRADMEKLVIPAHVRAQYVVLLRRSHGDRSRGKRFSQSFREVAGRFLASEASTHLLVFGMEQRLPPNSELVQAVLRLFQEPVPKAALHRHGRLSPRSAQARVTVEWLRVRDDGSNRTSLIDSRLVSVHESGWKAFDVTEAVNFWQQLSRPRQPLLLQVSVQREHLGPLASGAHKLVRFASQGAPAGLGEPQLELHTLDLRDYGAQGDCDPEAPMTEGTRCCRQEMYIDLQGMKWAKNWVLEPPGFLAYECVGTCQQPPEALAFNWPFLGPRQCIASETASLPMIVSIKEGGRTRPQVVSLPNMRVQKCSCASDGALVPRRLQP
Sequence of Albumin (Bos taurus) (P02769 whole entry, looked up): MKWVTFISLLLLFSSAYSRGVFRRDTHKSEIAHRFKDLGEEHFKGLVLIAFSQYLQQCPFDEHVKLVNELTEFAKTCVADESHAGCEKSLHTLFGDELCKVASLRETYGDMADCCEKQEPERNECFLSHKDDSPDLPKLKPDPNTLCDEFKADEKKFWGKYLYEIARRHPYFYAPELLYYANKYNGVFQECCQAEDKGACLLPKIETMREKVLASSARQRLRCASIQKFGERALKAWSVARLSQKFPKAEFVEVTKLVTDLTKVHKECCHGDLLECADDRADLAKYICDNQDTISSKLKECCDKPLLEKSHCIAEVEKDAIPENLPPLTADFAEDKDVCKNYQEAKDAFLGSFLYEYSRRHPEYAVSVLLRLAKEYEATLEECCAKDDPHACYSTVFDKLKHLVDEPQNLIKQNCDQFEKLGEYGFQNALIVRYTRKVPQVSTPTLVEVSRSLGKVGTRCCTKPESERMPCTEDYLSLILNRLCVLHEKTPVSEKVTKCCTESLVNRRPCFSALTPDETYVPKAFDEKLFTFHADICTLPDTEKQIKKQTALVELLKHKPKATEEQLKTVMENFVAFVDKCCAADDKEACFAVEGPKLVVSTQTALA
Sequence of Torsin-1A-interacting protein 1 (Homo sapiens) (Q5JTV8 whole entry, looked up): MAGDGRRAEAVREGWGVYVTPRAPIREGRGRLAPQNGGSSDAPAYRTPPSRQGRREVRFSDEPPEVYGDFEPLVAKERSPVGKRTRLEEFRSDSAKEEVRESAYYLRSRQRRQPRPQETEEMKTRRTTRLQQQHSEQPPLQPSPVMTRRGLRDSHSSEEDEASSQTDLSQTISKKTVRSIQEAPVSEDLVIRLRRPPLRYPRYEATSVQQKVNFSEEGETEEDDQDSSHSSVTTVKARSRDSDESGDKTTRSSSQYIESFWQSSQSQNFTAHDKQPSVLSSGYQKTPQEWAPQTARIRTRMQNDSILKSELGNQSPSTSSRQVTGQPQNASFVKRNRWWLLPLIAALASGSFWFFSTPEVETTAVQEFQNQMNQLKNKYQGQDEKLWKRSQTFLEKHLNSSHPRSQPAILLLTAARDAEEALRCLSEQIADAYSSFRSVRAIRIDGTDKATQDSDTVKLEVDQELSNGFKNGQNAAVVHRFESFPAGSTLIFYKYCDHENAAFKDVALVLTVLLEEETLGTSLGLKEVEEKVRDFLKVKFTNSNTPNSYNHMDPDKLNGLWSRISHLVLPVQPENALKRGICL
Sequence of Alpha-bungarotoxin (Bungarus multicinctus) (P60615 whole entry, looked up): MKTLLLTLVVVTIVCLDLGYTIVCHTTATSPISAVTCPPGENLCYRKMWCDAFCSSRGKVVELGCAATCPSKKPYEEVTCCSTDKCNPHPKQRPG

SMILES	composite z-score [1]	z-score [2]	composite z-score [3]	composite z-score [4]	composite z-score [5]	composite z-score [6]	composite z-score [7]	composite z-score [8]	composite z-score [9]	composite z-score [10]	composite z-score (Albumin (Bos taurus))	composite Z-score [11]	composite z-score [12]	composite z-score [13]	composite z-score [14]	composite z-score [15]	composite z-score [16]	composite z-score (Sam68 (KHDRBS1))	composite z-score [17]	composite z-score [18]
CN1C(=O)C2C=CC(C(O)c3ccccc3)N(NC(=O)OC(C)(C)C)C2C1=O (stereo not given)	1.32	0.316	-0.474	0.347	-0.197	-0.1	-0.221	0.401	0.452	0.966	0.959	0.0333 (inactive)	0.245	-0.0722	0.722	2.05	0.23	1.01	-0.33	0.442
COc1ccc([Si](C)(C)[C@H]2[C@H](CCO)O[C@@]3(C(=O)N(Cc4cccc(N5C(=O)c6cccc7cccc5c67)c4)c4ccccc43)[C@@H]2C)cc1	1.06	-4.97	-0.652	1.04	0.591	0.0618	0.0121	0.741	0.116	0.621	0.577	0.326 (inactive)	-0.122	-0.148	0.23	0.856	1.42	1.13	-0.27	0.863
Cc1ccc(S[C@]2(C(=O)NCCCN(C)C)CC(=O)N(Cc3ccccc3)[C@@H]2c2ccc(CO)cc2)cc1	-0.364	-1.7	-1.03	-0.676	-0.674	-0.184	-0.145	0.604	1.17	0.75	-0.173	-0.72 (inactive)	-0.279	0.027	0.621	0.018	0.973	-0.145	-0.85	-0.785
Cc1ccccc1/C=C/C=O	-1.54	0.19	-0.615	-0.559	-0.161	-0.172	-0.154	-0.41	-0.23	-0.465	-0.699	-0.0934 (inactive)	-0.19	-0.171	-0.293	-0.256	-0.298	-1.35	-0.56	-0.485
Cc1ccc(N2C(=O)c3ccccc3[C@@H](C(=O)NCC(C)C)[C@@H]2c2ccc(CO)cc2)nc1	-0.369	-0.216	-1.31	-0.617	-0.259	-0.176	-0.0709	-0.518	0.219	-0.688	-0.795	-0.204 (inactive)	-0.465	-0.166	0.806	0.121	0.474	-0.205	-0.323	-0.418
CC1CC/C=C\[C@H]2OC34C=CCN(Cn5nnc6ccccc65)C(=O)[C@H]3N(CCCO)C(=O)[C@@H]4C2C(=O)O1 (stereo not given in full)	-0.311	-0.486	-1.28	-0.484	0.25	-0.228	0.0121	-0.201	0.479	-0.744	0.757	0.372 (inactive)	-0.272	-0.115	0.926	0.016	1.2	-0.119	-1.33	-0.668
CCCCN1CC=CC23O[C@@H]4C=CCCOC(=O)C4[C@H]2C(=O)N(CCCO)[C@@H]3C1=O (stereo not given in full)	-0.73	-1.1	-0.513	-0.479	-0.503	-0.196	-0.2	-0.0784	-0.643	-1.13	-1.13	-0.941 (inactive)	-0.189	-0.155	0.488	-0.673	-0.469	-0.905	-0.304	-1.59
COCCOC(=O)N1C(=O)[C@@]2(c3cc(C#CCC(C(=O)OC)C(=O)OC)ccc31)[C@H](c1ccccc1OCCO)N1[C@H](c3ccccc3)[C@H](c3ccccc3)OC(=O)[C@H]1[C@@H]2C(=O)Nc1nc2ccccc2s1	0.678	-1.11	0.691	1.29	0.522	-0.0134	-0.0146	0.185	1.99	2.06	0.757	0.794 (inactive)	0.261	-0.0048	0.324	1.93	1.47	1.31	0.554	1.12
C=CCNC(=O)[C@H]1[C@@H]2C(=O)O[C@@H](c3ccccc3)[C@@H](c3ccccc3)N2[C@@H](c2ccc(OCCO)cc2)[C@]12C(=O)N(C(=O)OCCOC)c1ccc(C#CC3(O)CCCCCC3)cc12	1.18	-2.07	1.2	0.494	-0.12	0.0342	-0.0035	1.7	1.07	1.52	-1.02	-0.586 (inactive)	0.373	0.308	0.615	1.9	1.5	1.3	1.1	1.07
O=C1C2C=CC(C(O)c3ccc(-c4ccccc4)s3)N(Nc3ccccc3F)C2C(=O)N1c1ccccc1 (stereo not given)	1.37	1.78	-0.0452	1.95	1.24	-0.0758	0.274	-0.54	0.599	1.21	0.822	0.446 (inactive)	0.113	0.149	0.69	2.09	0.335	1.29	-0.0798	1.12
CCCC[C@H]1C[C@@H]1[C@@H]1N(P(=O)(c2ccccc2)c2ccccc2)[C@](CO)(c2ccccc2)CC12CC2	0.992	-2.4	-1.58	1.85	1.08	0.188	0.562	1.75	0.0187	-0.0785	0.914	-0.0435 (inactive)	0.112	0.281	0.285	2.17	-0.384	0.255	-1.39	0.558
